Data: PubChem BioAssay (NCATS)
Several values for one entry are separate records, joined by “and”; a condition that tells them apart may be missing. Equal entries are not always repeated. Inconclusive results are not listed. Activity calls are given as the source filed them. Unless noted, calls follow the shape of the dose curve; as a rule, active = well fitted curve in the direction sought with a large enough effect; inconclusive = small, poorly fitted or top-dose-only effect, or another doubt; inactive = no such curve, though single readings can be large; an effect the other way counts as inactive or inconclusive.

Tests used:
[1] = Cell Viability - MRC5 (AID 434; calls by dose curve;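 also: potency is read from the fitted curve at half-maximal effect; cells exposed to compound for 40 hours at 37 °C; potency reflects cytotoxicity seen as loss of intracellular ATP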); settings: MRC5 lung fibroblast viability, qHTS
In short: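 AC50 values come from Hill-equation fits of intracellular ATP loss, measured by CellTiter-Glo luminescence. Normal lung fibroblasts (MRC5) had 40 hr compound treatment at 37 C, normalized between DMSO and 100 uM tamoxifen.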

[2] = Cellular Toxicity (caspase-3) HepG2 (AID 654); settings: HepG2 caspase-3 activation, luminescence; series mostly up to 92.2 µM; also: potency is read from the fitted curve at half-maximal effect;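 as to caspase-3 activation: cells exposed to compound for 16 hours before reading; 0% = DMSO alone and 100% = caspase signal from 100 µM tamoxifen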
In short: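 Caspase 3/7 activation in HepG2 is measured as rising luminescence after a 16 hr treatment at 37 °C. Values are scaled between DMSO basal and 100 uM tamoxifen, and AC50 is fitted with the Hill equation.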

[3] = Cellular Toxicity (caspase-3) HUV-EC-C (AID 656); settings: HUV-EC-C cells, caspase-3 activation (apoptosis); series mostly up to 92.2 µM; also: potency is read from the fitted curve at half-maximal effect;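 as to caspase-3 activation: 0% = DMSO basal and 100% = 100 µM tamoxifen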
In short: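 HUV-EC-C cells (1000/well) in complete medium, compound-treated 16 h at 37 °C; caspase-3/7 activity read by Caspase-Glo 3/7 luminescence. Normalized to DMSO (basal) and 100 uM tamoxifen (100%); AC50 from Hill-equation concentration-response fits.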

[4] = Cellular Toxicity (caspase-3) MRC-5 (AID 659); settings: MRC-5 cells, luminescence, normalized: DMSO 0%, 10 µM staurosporine 100%; series mostly up to 91.7 µM
In short: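 Luminescent Caspase-Glo 3/7 read-out (1 h, room temperature) after a 16 h, 37 °C compound exposure of MRC-5 lung fibroblasts at 1500 cells/well. Concentration-response AC50 from Hill equation; 0% DMSO, 100% 10 uM staurosporine.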

[5] = Cellular Toxicity (caspase-3) Renal Proximal Tubule (AID 667); settings: renal proximal tubule cells, primary cells freshly taken from rat; Potency: caspase-3 activation; series mostly up to 91.7 µM;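 also: cells exposed to compound for 16 hours at 37 °C before detection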; also: potency is read from the fitted curve at half-maximal effect
In short: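 Freshly isolated primary rat kidney proximal tubule cells, 1000/well, treated 16 hr at 37 °C, then Caspase-Glo 3/7 luminescence after 1 hr. Normalized to DMSO and 10 uM staurosporine; AC50 from Hill fit.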

[6] = molecular target: Peroxisome proliferator-activated receptor alpha (Homo sapiens) (UniProt Q07869); assay: qHTS assay for small molecule agonists of the peroxisome proliferator-activated receptor alpha (PPARalpha) signaling pathway (AID 651778); settings: PathHunter PPARalpha complementation, chemiluminescence, 6 h; max response: stronger effect = higher value; also: potency is read from the fitted curve at half-maximal effect; as to max response: % of control where 0% means no effect
In short: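 Chemiluminescence from complemented enzyme reported PPARalpha activation in cells after 6 hr of compound treatment at 37 C. The detection reagent was incubated for 60 min at room temperature, and compounds were scored as agonists.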

[7] = qHTS assay for small molecule agonists of the antioxidant response element (ARE) signaling pathway measured by Nrf2-dependant transcriptional activity - cell viability counter screen (AID 720653; active = well fitted curve in the direction sought with a large enough effect in the repeat runs; an effect the other way counts as inactive or inconclusive; also: % is scaled to controls: 0 for no effect and ±100 for the full control effect); settings: ARE-bla HepG2 viability, CellTiter-Glo ATP luminescence, 16 h; max response: stronger effect = lower value
In short: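 Cytotoxicity counter screen: intracellular ATP quantified by CellTiter-Glo luminescence in the same ARE-bla HepG2 plates, after 16 h compound exposure and a 2 h beta-lactamase substrate step.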

[8] = NFAT Signaling Pathway (AID 444; active = well fitted curve in either direction with a large enough effect, not every such curve was filed as active;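 also: carbachol stimulus at about its EC50 of 1 µM final; % is scaled to controls: 0 for no effect and ±100 for the full control effect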); settings: Jurkat NFAT-bla M1, carbachol, beta-lactamase ratio, 5 h; at 7.69 µM (top of the series) unless noted
In short: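 Read-out: CCF4 FRET ratio (460 nm/530 nm) after 1 h RT dye loading, used for %activity and AC50 from titration series. Cells: Jurkat NFAT-β-lactamase/M1 line, treated with compound plus 1 uM carbachol for 5 h, 37 °C.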

[9] = Stat Signaling Pathway (AID 446; active = well fitted curve in either direction with a large enough effect, not every such curve was filed as active;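 also: ME-180 cervical cancer cells given 40 pM IL-6 alongside compound; SIE-controlled beta-lactamase reporter measured as 460/530 nm FRET emission ratio; % is scaled to controls: 0 for no effect and ±100 for the full control effect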); settings: ME-180 (cervical carcinoma) SIE beta-lactamase reporter, IL-6 stimulated, 5 h; at 7.69 µM (top of the series) unless noted
In short: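 Normalization used AC90 stimulation (300 pM IL-6) and AC90 inhibition (125 nM pan-JAK inhibitor at 40 pM IL-6). The underlying signal is SIE-driven beta-lactamase in ME-180 cells after 5 h IL-6 exposure with compound.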

[10] = molecular target: Glucocorticoid receptor (Homo sapiens) (UniProt P04150); assay: GR-GFP Redistribution (AID 450;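 active = compounds whose dose series gives a full or clear partial fitted curve of increased nuclear translocation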; also: potency is read from the fitted curve at half-maximal effect); settings: U2OS GR-GFP nuclear translocation, laser cytometry, 2 h
[11] = molecular target: Glucocorticoid receptor (Homo sapiens) (UniProt P04150); assay: GR-EFC Redistribution (AID 451; calls by dose curve; also: potency is read from the fitted curve at half-maximal effect); settings: CHO-K1 GR-EFC translocation, beta-gal luminescence, 2 h
In short: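 Translocation of GR-ED fusion to nuclear EA restores b-gal, read by luminescence after 1 h room-temperature detection. Engineered CHO-K1 biosensor cells, 1,000/well, exposed 2 h at 37 C to titrations up to 46 uM final.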

[12] = molecular target: Mitogen-activated protein kinase 10 (Mus musculus) (UniProt Q61831); assay: JNK3 AlphaScreen Assay (AID 530; active = well fitted curve in either direction with a large enough effect, not every such curve was filed as active;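 also: kinase came from lysate of stimulated human HepG2 cells; signal reports phosphorylation of biotinylated GST-cJun 1-79 at Ser73 with 10 µM ATP; % is scaled to controls: 0 for no effect and ±100 for the full control effect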); settings: JNK3 lysate, c-Jun phosphorylation; series mostly up to 11.4 µM
In short: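 qHTS titrations with 15 min compound pre-incubation before adding ATP (10 uM final). Read-out: AlphaScreen of Ser73-phosphorylated biotin-GST-cJun using HepG2 lysate JNK3 activated by IL-1β and TNFα.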

[13] = molecular target: 3',5'-cyclic-AMP phosphodiesterase 4B (Homo sapiens) (UniProt Q07343); assay: qHTS Assay for Inhibitors of PDE-IV (AID 607; active = well fitted activation curve with a large enough effect in the main read-out, with a control signal flat, not every such curve was filed as active; also: % of control where 0% means no effect); settings: HEK293 ACTOne CNG channel cells, membrane potential fluorescence; series mostly up to 22.9 µM
In short: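 HEK293 ACTOne cells with CNG channel (1000/well), endogenous PDE4; membrane potential dye, compounds up to 22.9 uM final. Fluorescence Ex 535/Em 590; RO 20-1724 (100 uM final) as reference.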

Sequence of Peroxisome proliferator-activated receptor alpha (Homo sapiens) (Q07869 whole entry, looked up): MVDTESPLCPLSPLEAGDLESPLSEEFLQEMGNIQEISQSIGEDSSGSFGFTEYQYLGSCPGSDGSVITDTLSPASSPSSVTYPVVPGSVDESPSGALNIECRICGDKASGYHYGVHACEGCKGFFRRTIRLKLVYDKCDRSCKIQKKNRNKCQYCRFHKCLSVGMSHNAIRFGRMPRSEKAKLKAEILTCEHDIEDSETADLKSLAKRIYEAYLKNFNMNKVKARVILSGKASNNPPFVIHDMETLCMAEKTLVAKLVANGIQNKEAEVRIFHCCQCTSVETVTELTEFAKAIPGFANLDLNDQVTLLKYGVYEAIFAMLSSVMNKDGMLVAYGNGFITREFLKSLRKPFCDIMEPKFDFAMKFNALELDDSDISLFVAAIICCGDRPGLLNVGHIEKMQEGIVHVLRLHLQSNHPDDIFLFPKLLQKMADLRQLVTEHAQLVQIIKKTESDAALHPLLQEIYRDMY
Sequence of Glucocorticoid receptor (Homo sapiens) (P04150 whole entry, looked up, the tested form may be a part): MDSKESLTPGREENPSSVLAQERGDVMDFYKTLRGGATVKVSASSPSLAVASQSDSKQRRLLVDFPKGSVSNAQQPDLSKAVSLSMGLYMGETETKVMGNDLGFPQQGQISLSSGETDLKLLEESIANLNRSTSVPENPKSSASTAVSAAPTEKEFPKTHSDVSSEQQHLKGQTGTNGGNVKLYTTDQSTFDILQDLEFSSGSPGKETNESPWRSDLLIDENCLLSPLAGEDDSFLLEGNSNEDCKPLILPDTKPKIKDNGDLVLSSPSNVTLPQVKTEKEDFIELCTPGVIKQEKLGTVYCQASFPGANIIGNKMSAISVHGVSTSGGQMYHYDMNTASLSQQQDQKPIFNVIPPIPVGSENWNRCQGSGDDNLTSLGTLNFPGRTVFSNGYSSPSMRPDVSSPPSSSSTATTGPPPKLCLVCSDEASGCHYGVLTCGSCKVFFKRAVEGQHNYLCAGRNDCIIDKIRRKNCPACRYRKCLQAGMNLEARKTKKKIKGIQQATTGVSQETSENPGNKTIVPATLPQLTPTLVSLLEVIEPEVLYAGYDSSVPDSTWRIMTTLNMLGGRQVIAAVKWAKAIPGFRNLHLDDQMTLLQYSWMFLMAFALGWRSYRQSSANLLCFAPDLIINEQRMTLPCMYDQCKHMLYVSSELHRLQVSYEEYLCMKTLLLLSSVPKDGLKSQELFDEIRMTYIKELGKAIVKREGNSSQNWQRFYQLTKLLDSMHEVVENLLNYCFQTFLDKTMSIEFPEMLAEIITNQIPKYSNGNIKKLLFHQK
Sequence of 3',5'-cyclic-AMP phosphodiesterase 4B (Homo sapiens) (Q07343 whole entry, looked up): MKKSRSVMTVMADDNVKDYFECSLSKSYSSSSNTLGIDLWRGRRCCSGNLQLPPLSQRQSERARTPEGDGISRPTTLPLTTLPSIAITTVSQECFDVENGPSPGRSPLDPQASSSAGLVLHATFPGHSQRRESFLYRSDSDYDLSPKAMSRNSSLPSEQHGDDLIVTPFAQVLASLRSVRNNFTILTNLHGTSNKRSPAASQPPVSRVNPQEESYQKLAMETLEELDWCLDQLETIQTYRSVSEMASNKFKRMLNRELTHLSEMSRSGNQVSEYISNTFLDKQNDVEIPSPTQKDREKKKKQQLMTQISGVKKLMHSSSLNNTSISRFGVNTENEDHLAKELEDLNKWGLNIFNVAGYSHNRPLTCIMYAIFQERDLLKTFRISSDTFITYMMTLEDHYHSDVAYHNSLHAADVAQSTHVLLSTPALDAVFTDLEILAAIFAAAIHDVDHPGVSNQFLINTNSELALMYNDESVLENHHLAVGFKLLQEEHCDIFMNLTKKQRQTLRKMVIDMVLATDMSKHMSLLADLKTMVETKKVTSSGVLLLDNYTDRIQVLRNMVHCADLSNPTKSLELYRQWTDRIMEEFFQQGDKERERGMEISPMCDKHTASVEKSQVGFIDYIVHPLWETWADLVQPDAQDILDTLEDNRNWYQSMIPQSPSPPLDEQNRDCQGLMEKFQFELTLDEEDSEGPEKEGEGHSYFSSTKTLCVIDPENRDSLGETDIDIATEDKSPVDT

CC(C)S
inactive: Potency [1] > 92 µM | Potency [2] | Potency [3] | outcome [4] | Potency [5] | max response [6] -0.0008% | max response [7] 14.7%

COc1cccc(Nc2ncc3nc(-c4ccccc4)c(=O)n(C4CC4)c3n2)c1
inactive: activity change, negative = inhibition [8] -5.16% | activity, negative = inhibition [9] 28.4% | Potency [10] > 9.22 µM | Potency [11] > 46 µM | Potency [12] | Potency [13]

Brc1ccc(-c2ccccc2)cc1
inactive: Potency [1] > 92 µM | Potency [2] | Potency [3] | outcome [4] | Potency [5] | max response [6] -2.37% | max response [7] -10.1%

Nc1cc([N+](=O)[O-])ccc1O
inactive: Potency [1] > 92 µM | Potency [12] | Potency [2] | Potency [3] | outcome [4] | Potency [5] | max response [6] -13.4% and -8.79% | max response [7] -7.79% and -12.9%

Brc1cc(Oc2cc(Br)c(Br)c(Br)c2Br)c(Br)c(Br)c1Br
inactive: Potency [1] > 92 µM | Potency [12] | Potency [2] | Potency [3] | outcome [4] | Potency [5] | max response [6] -7.16% and 0.47% | max response [7] 3.78% and -22.3%

CCCCC(CC)COCCCN (centres undefined)
inactive: Potency [1] > 92 µM | Potency [12] | Potency [2] | Potency [3] | outcome [4] | Potency [5] | max response [6] -9.53% | max response [7] -14.9%

Oc1cc(Cl)cc(Cl)c1Cl
inactive: Potency [1] > 92 µM | Potency [12] | Potency [2] | Potency [3] | outcome [4] | Potency [5] | max response [6] 6.36% | max response [7] -7.11%

CC(C)COC(=O)COc1cc(Cl)c(Cl)cc1Cl
inactive: Potency [1] > 92 µM | Potency [2] | Potency [3] | outcome [4] | Potency [5] | max response [6] 9.61% | max response [7] 7.92%

CC1=C(/C=C/C(C)=C/C=C/C(C)=C/C=O)C(C)(C)CCC1
active: Potency [1] 33.4 µM | Potency [2] 63.1 µM | Potency [3] 39.8 µM | Potency [5] 31.6 µM
inactive: Potency [12] | outcome [4] | max response [6] -2.8% | max response [7] 2.27%

S=C(NC1CCCCC1)NC1CCCCC1
inactive: Potency [1] > 92 µM | Potency [12] | Potency [2] | Potency [3] | outcome [4] | Potency [5] | max response [6] 1.4% | max response [7] -8.66%

CC(C)(C)C(=O)C1C(=O)c2ccccc2C1=O
inactive: Potency [1] > 92 µM | Potency [2] | Potency [3] | outcome [4] | Potency [5] | max response [6] 0.134% | max response [7] -24.2%

Nc1cc(C(=O)O)c(O)c(S(=O)(=O)O)c1
inactive: Potency [1] > 92 µM | Potency [2] | Potency [3] | outcome [4] | Potency [5] | max response [6] -5.08% | max response [7] 2.52%

O=Nc1ccc(Nc2ccccc2)cc1
inactive: Potency [12] | Potency [2] | Potency [3] | outcome [4] | Potency [5] | max response [6] -0.677% and -6.11% | max response [7] -2.32% and -16.8%

O=C1c2ccccc2C(=O)C1(O)O
inactive: Potency [12] | Potency [2] | Potency [3] | outcome [4] | Potency [5] | max response [6] 0.0449% | max response [7] -29.9%
active: Potency [1] 44.8 µM

C=CC1CO1 (centres undefined)
inactive: Potency [1] > 92 µM | Potency [2] | Potency [3] | outcome [4] | Potency [5] | max response [6] 1.5% | max response [7] -12.7%

Nc1ccc2c(c1)C(=O)c1ccccc1C2=O
inactive: Potency [1] > 92 µM | Potency [2] | Potency [3] | outcome [4] | Potency [5] | max response [6] -6.61% and 0.0151% | max response [7] -14.7% and -7.62%

CCCCCCc1ccc(-c2ccc(C#N)cc2)cc1
inactive: Potency [1] > 92 µM | Potency [2] | Potency [3] | outcome [4] | Potency [5] | max response [6] -3.23% | max response [7] -11.9%

NC(=O)Nc1nc2ccccc2[nH]1
inactive: Potency [1] > 92 µM | Potency [12] | Potency [2] | Potency [3] | outcome [4] | Potency [5] | max response [6] -2.7% | max response [7] -9.91%

O=C(Cl)c1ccc([N+](=O)[O-])cc1
inactive: Potency [1] > 92 µM | Potency [12] | Potency [2] | Potency [3] | outcome [4] | Potency [5] | max response [6] -4.65% | max response [7] 1.64%

O=c1[nH]ncc2ccccc12
inactive: Potency [1] > 92 µM | Potency [2] | Potency [3] | outcome [4] | Potency [5] | max response [6] -3.48% | max response [7] 2.85%

Nc1ccccc1O
inactive: Potency [1] > 92 µM | Potency [12] | Potency [2] | Potency [3] | outcome [4] | Potency [5] | max response [6] -1.39% | max response [7] -24.7%

OCC(CO)(CBr)CBr
inactive: Potency [1] > 92 µM | Potency [12] | Potency [2] | Potency [3] | outcome [4] | Potency [5] | max response [6] -0.558% and -3.38% | max response [7] 9.25% and 7.51%

CCCCCCCCOc1ccc(C(=O)O)cc1
active: Potency [6] 7.08 µM
inactive: Potency [1] > 92 µM | Potency [2] | Potency [3] | outcome [4] | Potency [5] | max response [7] -6.08%

c1c[nH]cn1
inactive: Potency [1] > 92 µM | Potency [2] | Potency [3] | outcome [4] | Potency [5] | max response [6] -0.778% | max response [7] -2.06%

C=CC(=O)CC
inactive: Potency [1] > 92 µM | Potency [12] | Potency [2] | Potency [3] | outcome [4] | Potency [5] | max response [6] 8.86% | max response [7] -0.839%

CCCCC(CC)COP(=O)(OCC(CC)CCCC)OCC(CC)CCCC (centres undefined)
inactive: Potency [1] > 92 µM | Potency [12] | Potency [2] | Potency [3] | outcome [4] | Potency [5] | max response [6] -6.02% | max response [7] -10.8%

c1ccc(COCc2ccccc2)cc1
inactive: Potency [1] > 92 µM | Potency [2] | Potency [3] | outcome [4] | Potency [5] | max response [6] -3.88% | max response [7] 3.34%

C=CC(=O)OCCCCCCOC(=O)C=C
inactive: Potency [1] > 92 µM | Potency [12] | Potency [2] | Potency [3] | outcome [4] | Potency [5] | max response [6] 0.65% and -0.822% | max response [7] -16.8% and -7.99%

COc1ccc(C)cc1N
inactive: Potency [1] > 92 µM | Potency [12] | Potency [2] | Potency [3] | outcome [4] | Potency [5] | max response [6] -6.24% | max response [7] -10.4%

O=C(O)/C=C/c1ccc(/C=C/C(=O)O)cc1
inactive: Potency [1] > 92 µM | Potency [2] | Potency [3] | outcome [4] | Potency [5] | max response [6] -4.38% | max response [7] -1.74%

CC(=O)CC(=O)Nc1ccccc1
inactive: Potency [1] > 92 µM | Potency [12] | Potency [2] | Potency [3] | outcome [4] | Potency [5] | max response [6] 0.169% and 0.0126% | max response [7] -0.0894% and -4.18%

Cc1cc(-c2ccc(N=Nc3cc(S(=O)(=O)O)c4ccccc4c3N)c(C)c2)ccc1N=Nc1cc(S(=O)(=O)O)c2ccccc2c1N
inactive: Potency [1] > 92 µM | Potency [2] | Potency [3] | outcome [4] | Potency [5] | max response [6] -11.9% | max response [7] -27.3%

CCCCCCCC/C=C\CCCCCCCC(=O)N(CCO)CCO
inactive: Potency [1] > 92 µM | Potency [12] | Potency [2] | Potency [3] | outcome [4] | Potency [5] | max response [6] 28.4% | max response [7] -24.9%

CCN(CC)c1ccc2c(C)cc(=O)oc2c1
inactive: Potency [1] > 92 µM | Potency [2] | Potency [3] | outcome [4] | Potency [5] | max response [6] -3.98% | max response [7] -2.1%
